Assay outcomes: PubChem BioAssay, ICCB-Longwood Screening Facility, Harvard Medical School
Many of the other results were omitted from the sample, so hits are more common in it than they were.
MgrA DNA FP – S. aureus MgrA activity modulators, primary screen, biochemical, S. aureus Newman, fluorescence polarization. inhibition, % (test concentration not listed). MgrA-DNA binding. AID 602314, 2012. 84,000 compounds, 0.13% hits; in the data active = inhibition above about 30%, passing the limit was not always enough;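 also: higher means less MgrA bound to DNA so lower polarization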
A number is an active result; . = inactive.

SMILES	MgrA DNA FP
O=C(NC1(C(=O)O)CC1)OCC1c2ccccc2-c2ccccc21	.
CCOc1ccc(NC2=CC(=O)CCC2)cc1	.
O=C1N=c2ccc([N+](=O)[O-])cc2=C1c1sc(=Nc2ccccc2)n(-c2ccccc2)c1O	.
c1cc2c(cc1CNc1ccc(N3CCCC3)cc1)OCO2	.
CN1CCCc2cc(CN)ccc21	62.8
O=C(NCCN1CCCCC1)c1ccccn1	.
Cc1ccc(S(=O)(=O)Nc2ccc(Br)cc2C(NCC(=O)O)c2ccccc2)cc1 (stereo not drawn)	.
NNC(=S)NCCCN1CCOCC1	.
Cc1ccc(C)n1C(Cc1c[nH]c2ccccc12)C(=O)O (stereo not drawn)	65.7
O=C(O)c1ccc(-c2ccccc2)cc1	.
Cc1ccc2c(c1)CCCN2C(=O)Nc1cccc(C)c1C	.
O=C(Nc1ccc(-c2cn3c(n2)SCC3)cc1)c1ccccc1	.
CN(C)c1nc2ncnc(N)c2[nH]1	.
COc1ccc(N2CCN(CCCNS(=O)(=O)c3c(C)noc3C)CC2)cc1	.
CN1CCCc2cc(/C=C3\CC/C(=C/c4ccc5c(c4)N(C)CCC5)C3=O)ccc21	.
O=C(O)CN1C(=O)/C(=C\c2ccc(OCc3ccccc3)cc2)SC1=S	.
O=c1cc(O)c2sc3nc(-c4ccccc4)ccc3c2[nH]1	.
O=C1c2ccc(S(=O)(=O)O)cc2-c2nc(-c3ccccc3)nc3ccc(Cl)c1c23	81
O=C1c2ccccc2-c2nc(-c3ccccc3)cc3cccc1c23	.
CN1C(=O)/C(=C\c2ccc(-c3ccccc3C(=O)O)o2)C(=O)N(c2ccccc2)C1=S	62.0
CN1C(=O)CN(C2CCCCC2)C(=O)c2ccccc21	.
CCN(CC)CCSc1nc2ccc(OC)cc2[nH]1	.
COc1ccc(N2C(=O)/C(=C\c3ccc(C(C)C)cc3)C(=O)NC2=S)cc1	.
Cc1[nH]c2ccc(C(=O)O)cc2c1C	.
CN1CCCc2cc(/C=C3\CCC(C4CCCC4)C3=O)ccc21 (stereo not drawn)	.
SMILES	MgrA DNA FP
N#C/C(=C\C=C\c1ccco1)c1nc(-c2ccccc2)cs1	.
CCOc1ccc(N/C=C/C(=O)c2ccco2)cc1	.
N#Cc1c(-c2cccs2)cc(-c2ccccc2)[nH]c1=O	.
COC(=O)C(C(=O)OC)C(Nc1ccccc1)c1ccccc1 (stereo not drawn)	101
Cc1ccc(NC(=O)CSc2nnc(C)c3ccccc23)cc1	.
CN1C(=O)C(=Cc2cccn2-c2ccc(N(C)C)cc2)C(=O)N(C)C1=S	.
O=C(NC1Cc2ccccc2C1)c1ccc(Cl)cc1	.
O=C1C=CC(=O)C(c2ccc(C(=O)O)cc2)=C1	83
CCOC(=O)[C@@H]1Nc2ccc(C(=O)O)cc2[C@@H]2C=CC[C@H]12	71
Nc1ccc(N2CCCC2)cc1	57
CCCc1oc(C(=O)O)cc1CN(CC)CC	.
O=C(O)c1cc2c3c(c1)C1C=CCC1C(c1ccccc1)N3CC1CC=CC21 (stereo not drawn)	.
COc1ccc(Br)c(OC)c1C(N)=O	.
Cc1ccc(N2CSCC2=O)cc1	.
Cc1ccc(C)n1CCC(=O)O	103.4
O=C(O)Cc1c[nH]c2ccccc12	.
CC(=O)Nc1ccccc1-c1ccccc1	.
COc1ccc(NC(=O)CSc2cn(Cc3ccc(Cl)cc3)c3ccccc23)cc1	.
Cc1ccc(C)n1-c1cccc(C(=O)O)c1	102.8
O=C1c2c(O)ccc(O)c2C(=O)c2c(NCCNCCO)ccc(NCCNCCO)c21	47
O=C(/C=C/Nc1cccc(C(F)(F)F)c1)c1ccco1	.
CCN(CC)Cc1cc(O)c(CN(CC)CC)cc1O	60
Cc1nonc1NC(=O)CNC1CCCCC1	.
CC(=O)Nc1ccc(F)cc1Br	.
CCOC(=O)Nc1c(C)noc1C	.
SMILES	MgrA DNA FP
O=C(O)CCC(=O)N1N=C(c2c(-c3ccccc3)c3cc(Br)ccc3[nH]c2=O)CC1c1ccccc1Cl (stereo not drawn)	.
CSc1ccc(C=Nc2ccc(Cl)cc2Cl)s1	.
Cc1ccc(/C=C2\SC(=O)NC2=S)o1	81
N#Cc1c(C(F)(F)F)cc(-c2cccs2)[nH]c1=O	.
Cc1ccc(/C=C2/SC(=S)N(CCc3ccc(Cl)cc3)C2=O)o1	.
CCCC(O)=NS(=O)(=O)c1ccc(N=NN(C)C)cc1	.
Cc1ccc2c(c1)c(C)cc(=O)n2CCC(=O)O	.
Cc1ccc(C)n1-c1sccc1C(=O)CC#N	.
CCCC(=O)Nc1ccc(N2CCCCC2C)cc1 (stereo not drawn)	.
O=S(=O)(c1ccc(F)c(F)c1)N1CCN(C(c2ccccc2)c2ccccc2)CC1	.
Cc1ccc(N2C(=O)NC(=O)/C(=C\c3ccc(-c4ccccc4C(=O)O)o3)C2=O)cc1	.
CCOC(=O)c1ccc2c(c1)C1C=CCC1C(c1ccc(Cl)cc1Cl)N2 (stereo not drawn)	.
CCC(C)c1ccc(NC(=O)COC(=O)c2ccco2)cc1 (stereo not drawn)	.
CN1C(=O)/C(=C\C(=O)c2cccs2)c2ccccc21	.
Clc1ccc(-c2nc(N3CCCCC3)c3ccccc3n2)cc1	.
Cc1ccc(N2C(=O)NC(=O)/C(=C/c3ccc(Br)o3)C2=O)cc1Cl	49
CCSc1nc(C)c2cc(OC)ccc2n1	.
CCOc1ccc(C=C2C(=O)OC(c3ccccc3)OC2=O)cc1 (stereo not drawn)	.
O=C(O)c1cc2c3c(c1)C1C=CCC1C(c1ccccc1F)N3CC1CC=CC21 (stereo not drawn)	74.1
COc1ccc(/C=C2\CCc3ccccc3C2=O)cc1COc1ccc(F)cc1	.
CCN(CC)C(=O)c1cc(-c2cc(C(=O)N(CC)CC)c3ccccc3n2)nc2ccccc12	.
COc1ccccc1C1C2=C(CC(C)(C)CC2=O)Nc2n[nH]c(C)c21 (stereo not drawn)	.
CC1CCCCC1NC(=O)CCSCc1cccc(Cl)c1 (stereo not drawn)	.
Cc1ccc(/C=C2\CC/C(=C\c3ccc(C)o3)C2=O)o1	.
CCOc1ccc(NC2=CC(=O)C=CC2=O)cc1	56.0
SMILES	MgrA DNA FP
COc1ccc2cc(/C(C)=N/Oc3ncccc3[N+](=O)[O-])ccc2c1	.
O=C1NC(=S)N/C1=C\c1cccc(OCc2ccc(F)cc2)c1	.
COC(=O)c1c(C)nn(C)c1-c1ccno1	.
CC(=O)n1nc(-c2ccc(Cl)cc2)nc1NCc1ccc(F)cc1	.
Cc1[nH]c2ccc(C(=O)O)cc2c1CC(=O)O	.
CCOc1ccc(Nc2cnnc(Nc3ccc(OCC)cc3)n2)cc1	.
COc1ccccc1C1(O)CCN(Cc2ccccc2)CC1	.
Nc1ccc(N2CCCCC2)cc1	.
CCC(C)N1C(=O)/C(=C\c2cnn(-c3ccccc3)c2)C(=O)NC1=S (stereo not drawn)	63
Cc1cn(CC(=O)NCCN)c(=O)[nH]c1=O	.
O=C(O)c1cc2c3c(c1)C1C=CCC1C(c1ccc(F)cc1)N3CC1CC=CC21 (stereo not drawn)	.
N#Cc1ccc(-c2cccc(C(F)(F)F)c2)o1	.
NC(Cc1c[nH]c2ccccc12)C(=O)O (stereo not drawn)	.
COC(=O)c1scc(S(C)(=O)=O)c1Cl	.
CN1C(=O)/C(=c2/[nH][nH]c(=O)/c2=C\C=C\c2ccccc2)C(=O)c2ccccc21	55.7
